Assay [1] in a line: small molecules captured by biotinylated probe aFSTL3 – biochemical, small-molecule microarray, fluorescence 635/667, stem cell growth factor project, primary screen (AID 1064).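 Note: measures binding of the biotinylated anti-FSTL3 antibody to printed compounds.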 The settings on record: higher = more signal.
The nature of assay [2]: binders from COS7 lysate, DM2A8 probe, primary screen, torsin A project, cell lysate, small-molecule microarray, fluorescence 635/667 (AID 1065). The settings on record: higher = more signal, COS7 lysate expressing mutant human TOR1A.
Assay [3] is described as follows: small molecules captured by biotinylated probe aFGF2 – biochemical, small-molecule microarray, fluorescence 635/667, stem cell growth factor project, primary screen (AID 1067).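 Note: measures binding of biotinylated aFGF2 protein to printed compounds on slides; z-score merges feature fluorescence and signal-to-noise across triplicate slides.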 Particulars: higher = more signal.
Assay [4] is described as follows: small molecules captured by biotinylated probe aFGF10 – biochemical, small-molecule microarray, fluorescence 635/667, stem cell growth factor project, primary screen (AID 1071).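 Note: score merges 667 nm spot intensity and signal to noise from triplicate slides.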 The settings on record: higher = more signal.
Assay [5] has as its target Neurogenic locus notch homolog protein 2 (Homo sapiens) (UniProt Q04721). In words: small molecules binding Notch2 protein – biochemical, small-molecule microarray, 635 nm fluorescence, stem cell growth factors, primary screen (AID 1073). Particulars: higher = more signal.
Assay [6] concerns the target Pro-neuregulin-1, membrane-bound isoform (Homo sapiens) (UniProt Q02297). The experiment in a line: small molecules binding neuregulin-1 protein – biochemical, small-molecule microarray, fluorescence 635/667, psychiatric disease protein project, primary screen (AID 1075).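 Note: score combines 667 nm spot fluorescence with signal to noise.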 Particulars: NRG1 binding, 635 nm fluorescence, higher = more signal.
The subject of assay [7] is Neuregulin-1 EGF-like domain. The experiment in a line: small molecules binding NRG1 EGF domain – biochemical, small-molecule microarray, 635 nm fluorescence, primary screen (AID 1081).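 Note: binding of the protein to compounds printed on small-molecule microarray slides.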 Particulars: higher = more signal.
Assay [8] in a line: FRG1 expression reporter modulators in myotubes – cell-based, C2C12 myotubes, firefly/Renilla luciferase, luminescence, FRG1 inhibition for FSHD, primary screen (AID 1084). The settings on record: FRG1 promoter luciferase, higher = more signal, called active from +8 up or from −8 down.
A short description of assay [9]: small molecules captured by biotinylated probe aFST – biochemical, small-molecule microarray, fluorescence 635/667, stem cell growth factor project, primary screen (AID 1086).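 Note: score merges 667 nm fluorescence with signal-to-noise of each printed compound spot.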 Particulars: higher = more signal.
The nature of assay [10]: binders of probe aHhip on microarray, primary screen, stem cell growth factor project, biochemical, small-molecule microarray, fluorescence 635/667 (AID 1087).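 Note: score merges spot fluorescence at 667nm with spot signal to noise ratio.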 Particulars: higher = more signal.
Assay [11] deals with PRMT1 (protein arginine N-methyltransferase 1). In words: small molecules binding arginine methyltransferase PRMT1 – biochemical, small-molecule microarray, 635 nm fluorescence, primary screen (AID 1088).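 Note: binding of Prmt1 protein to compounds spotted on small-molecule microarray slides.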 Particulars: higher = more signal.
A short description of assay [12]: growth effects on S. cerevisiae YJM789 – YJM789 clinical isolate, OD600, 24 h, basal, primary screen (AID 1089).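 Note: growth of clinical yeast isolate S. cerevisiae YJM 789 seeded 1000 cells per well; test concentration not given here.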 The settings on record: higher = more signal, called active from +8 up or from −8 down.
Assay [13] is described as follows: S. pombe growth modifiers, basal conditions – strain 972, OD600, 24 h, no modulator, primary screen (AID 1090).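 Note: basal condition with compound alone and no growth modifier present; test concentration not given here.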 Particulars: S. pombe 972 growth, higher = more signal, called active from +8 up or from −8 down.
A short description of assay [14]: budding yeast growth modifiers under rapamycin – strain BY4716, OD600, 96 h, primary screen (AID 1091). Note: test concentration not given here. Particulars: S. cerevisiae BY4716 + rapamycin, higher = more signal, called active from +8 up or from −8 down.
The target in assay [15] is Torsin-1A-interacting protein 2 (Homo sapiens) (UniProt Q8NFQ8). The experiment in a line: small molecules binding lysate-expressed LULL1 – cell lysate, human LULL1 lysate, 635/667 nm fluorescence, primary screen (AID 1092).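 Note: probe is lysate of COS7 cells overexpressing human LULL1; score merges per-feature 667 nm fluorescence with signal-to-noise.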 The settings on record: small-molecule microarray, hLULL1 lysate binding, 635 nm fluorescence; higher = more signal.
A short description of assay [16]: optical density change of DRC41 E. coli – strain DRC41, OD650, 24 h, E. coli filamentation project, primary screen (AID 1093).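 Note: MC1000 strain lacking acrAB efflux and sulA so SOS filamentation is blocked; test concentration not given here.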 Particulars: E. coli DRC41 growth, higher = more signal, called active from +8 up or from −8 down.
The nature of assay [17]: probe aLefty2 binding to arrayed compounds – biochemical, biotinylated probe, 635/667 nm fluorescence, primary screen (AID 1094).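 Note: score merges spot fluorescence near 667 nm with spot signal-to-noise ratio.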 The settings on record: small-molecule microarray, higher = more signal.
Assay [18] concerns Noggin (protein binding on small-molecule microarray). The experiment in a line: small molecules binding Noggin protein – biochemical, 635/667 nm fluorescence, primary screen (AID 1095).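 Note: score merges 667 nm feature fluorescence with signal to noise over triplicate slides.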 Particulars: 635 nm fluorescence, higher = more signal.
Assay [19] has as its target Neurogenic locus notch homolog protein 3 (Homo sapiens) (UniProt Q9UM47). The experiment in a line: small molecules binding NOTCH3 protein – biochemical, 635/667 nm fluorescence, primary screen (AID 1096). Particulars: small-molecule microarray, 635 nm fluorescence, higher = more signal.
Assay [20] is described as follows: probe aEGFR binding to arrayed compounds – biochemical, biotinylated probe, 635/667 nm fluorescence, primary screen (AID 1097).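 Note: probe is a biotinylated anti-EGFR antibody binding compounds printed on slides; score combines fluorescence near 667 nm and signal to noise of each spot.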 Particulars: small-molecule microarray, higher = more signal.

Activity calls are given as the source filed them.

Sequence of Pro-neuregulin-1, membrane-bound isoform (Homo sapiens) (Q02297 whole entry, looked up, the tested form may be a part, canonical isoform): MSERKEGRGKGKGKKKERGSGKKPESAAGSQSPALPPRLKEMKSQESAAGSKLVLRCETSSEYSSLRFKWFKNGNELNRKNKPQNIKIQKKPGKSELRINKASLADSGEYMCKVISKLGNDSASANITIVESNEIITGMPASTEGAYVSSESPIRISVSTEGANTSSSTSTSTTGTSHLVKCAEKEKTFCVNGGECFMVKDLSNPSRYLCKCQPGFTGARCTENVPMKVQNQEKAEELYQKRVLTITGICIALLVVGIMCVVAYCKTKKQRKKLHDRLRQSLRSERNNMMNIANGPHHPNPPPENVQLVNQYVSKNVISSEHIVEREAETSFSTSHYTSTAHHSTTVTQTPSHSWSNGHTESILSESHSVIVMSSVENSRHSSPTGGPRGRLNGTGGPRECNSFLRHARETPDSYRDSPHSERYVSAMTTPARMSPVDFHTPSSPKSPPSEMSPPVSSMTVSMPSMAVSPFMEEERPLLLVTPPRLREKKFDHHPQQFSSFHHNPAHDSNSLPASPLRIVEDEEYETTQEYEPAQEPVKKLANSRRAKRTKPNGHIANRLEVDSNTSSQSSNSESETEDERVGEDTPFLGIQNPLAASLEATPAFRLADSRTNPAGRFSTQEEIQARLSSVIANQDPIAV
Sequence of Torsin-1A-interacting protein 2 (Homo sapiens) (Q8NFQ8 whole entry, looked up): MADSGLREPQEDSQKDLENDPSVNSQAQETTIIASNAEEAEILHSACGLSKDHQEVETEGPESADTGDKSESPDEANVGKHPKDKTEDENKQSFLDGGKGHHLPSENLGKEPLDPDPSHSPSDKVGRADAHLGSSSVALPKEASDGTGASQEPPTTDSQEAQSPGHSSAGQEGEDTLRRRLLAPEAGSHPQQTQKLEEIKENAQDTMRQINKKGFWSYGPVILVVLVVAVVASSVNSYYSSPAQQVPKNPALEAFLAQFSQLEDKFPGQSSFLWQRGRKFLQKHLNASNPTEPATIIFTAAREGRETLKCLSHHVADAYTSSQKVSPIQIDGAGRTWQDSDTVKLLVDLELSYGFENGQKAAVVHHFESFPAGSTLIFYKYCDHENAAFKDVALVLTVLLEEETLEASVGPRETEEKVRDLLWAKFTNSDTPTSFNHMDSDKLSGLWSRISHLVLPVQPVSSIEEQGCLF
Sequence of Neurogenic locus notch homolog protein 2 (Homo sapiens) (Q04721 whole entry, looked up, canonical isoform): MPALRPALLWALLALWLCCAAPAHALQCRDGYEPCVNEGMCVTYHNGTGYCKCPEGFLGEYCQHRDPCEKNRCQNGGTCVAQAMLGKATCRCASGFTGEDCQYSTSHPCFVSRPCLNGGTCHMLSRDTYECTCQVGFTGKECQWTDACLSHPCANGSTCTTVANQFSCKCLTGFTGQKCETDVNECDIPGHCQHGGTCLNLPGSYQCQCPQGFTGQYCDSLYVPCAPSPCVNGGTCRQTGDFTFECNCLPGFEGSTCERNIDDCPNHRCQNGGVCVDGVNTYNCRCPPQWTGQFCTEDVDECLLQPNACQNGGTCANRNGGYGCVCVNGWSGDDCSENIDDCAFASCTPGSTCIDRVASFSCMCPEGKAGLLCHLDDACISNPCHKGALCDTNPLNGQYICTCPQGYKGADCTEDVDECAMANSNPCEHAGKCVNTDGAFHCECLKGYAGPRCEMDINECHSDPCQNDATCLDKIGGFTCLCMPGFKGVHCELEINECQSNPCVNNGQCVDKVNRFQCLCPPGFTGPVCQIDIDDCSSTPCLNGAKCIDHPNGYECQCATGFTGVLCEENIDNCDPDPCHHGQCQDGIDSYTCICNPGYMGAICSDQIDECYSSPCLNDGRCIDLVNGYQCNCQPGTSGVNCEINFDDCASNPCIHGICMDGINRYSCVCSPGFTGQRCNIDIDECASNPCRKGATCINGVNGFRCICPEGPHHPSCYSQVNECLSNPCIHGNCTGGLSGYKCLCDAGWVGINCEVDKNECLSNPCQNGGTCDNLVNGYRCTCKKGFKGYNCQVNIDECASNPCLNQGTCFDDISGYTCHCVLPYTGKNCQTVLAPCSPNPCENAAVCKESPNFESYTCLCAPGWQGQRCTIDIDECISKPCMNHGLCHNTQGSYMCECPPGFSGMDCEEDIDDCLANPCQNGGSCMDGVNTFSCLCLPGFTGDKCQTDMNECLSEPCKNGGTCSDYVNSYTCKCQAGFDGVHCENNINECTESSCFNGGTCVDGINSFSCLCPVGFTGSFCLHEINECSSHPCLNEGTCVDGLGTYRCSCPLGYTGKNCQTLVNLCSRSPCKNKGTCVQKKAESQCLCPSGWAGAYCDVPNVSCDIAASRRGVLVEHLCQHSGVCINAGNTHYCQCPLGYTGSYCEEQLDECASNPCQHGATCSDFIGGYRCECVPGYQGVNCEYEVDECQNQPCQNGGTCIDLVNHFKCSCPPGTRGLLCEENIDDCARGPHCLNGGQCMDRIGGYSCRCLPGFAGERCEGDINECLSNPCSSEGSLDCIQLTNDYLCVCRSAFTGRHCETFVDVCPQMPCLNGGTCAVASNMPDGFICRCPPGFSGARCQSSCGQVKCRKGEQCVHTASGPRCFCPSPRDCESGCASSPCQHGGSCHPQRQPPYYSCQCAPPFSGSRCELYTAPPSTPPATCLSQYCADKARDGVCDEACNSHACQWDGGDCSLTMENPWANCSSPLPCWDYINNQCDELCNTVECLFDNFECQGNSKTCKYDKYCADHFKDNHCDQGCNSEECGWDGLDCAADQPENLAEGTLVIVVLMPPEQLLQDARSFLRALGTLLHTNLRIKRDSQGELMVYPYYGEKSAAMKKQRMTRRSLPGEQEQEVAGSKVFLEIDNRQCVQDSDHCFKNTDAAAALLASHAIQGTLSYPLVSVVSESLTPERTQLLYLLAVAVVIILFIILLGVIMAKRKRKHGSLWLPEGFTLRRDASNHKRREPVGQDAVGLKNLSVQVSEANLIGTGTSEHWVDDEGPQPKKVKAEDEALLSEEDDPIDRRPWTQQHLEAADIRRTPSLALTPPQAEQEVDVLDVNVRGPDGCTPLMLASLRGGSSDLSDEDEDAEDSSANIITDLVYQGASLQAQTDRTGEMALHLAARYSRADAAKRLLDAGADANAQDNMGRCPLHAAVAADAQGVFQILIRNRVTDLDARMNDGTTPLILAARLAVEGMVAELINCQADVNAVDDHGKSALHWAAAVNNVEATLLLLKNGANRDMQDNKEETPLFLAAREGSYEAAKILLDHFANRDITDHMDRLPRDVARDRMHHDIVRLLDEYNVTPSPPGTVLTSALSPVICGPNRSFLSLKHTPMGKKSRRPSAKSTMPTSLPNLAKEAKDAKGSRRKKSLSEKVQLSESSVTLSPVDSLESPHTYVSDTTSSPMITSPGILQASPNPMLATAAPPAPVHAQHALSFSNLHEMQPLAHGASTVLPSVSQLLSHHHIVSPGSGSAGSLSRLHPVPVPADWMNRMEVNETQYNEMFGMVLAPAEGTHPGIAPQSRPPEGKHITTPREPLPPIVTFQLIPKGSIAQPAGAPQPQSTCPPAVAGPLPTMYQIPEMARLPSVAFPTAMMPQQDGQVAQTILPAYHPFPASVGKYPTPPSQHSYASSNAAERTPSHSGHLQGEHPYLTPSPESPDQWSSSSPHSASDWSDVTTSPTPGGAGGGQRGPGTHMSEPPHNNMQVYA

Consider `COc1ccc(C#Cc2ccc3c(c2)[C@]2(C(=O)N3)[C@H](C(=O)N3CCCCCCC3)[C@H]3C(=O)O[C@H](c4ccccc4)[C@H](c4ccccc4)N3[C@@H]2c2ccc(O)cc2)cc1`, for which the composite z-score in assay [1] was 2.46; in [2], 0.578; in assay [3], 0.102; in [4], 0.295; in assay [5], 0.97; in assay [6] it was -0.234. The composite z-score stood at 1.24 in assay [7]; 2.24 in assay [9]; 0.606 in assay [10]; 1.56 in assay [11]; 3.12 in assay [15]; 1 in assay [17]. Moreover, the values for the composite z-score in assay [18], in assay [19] and in [20] were 0.719, 1.1 and 0.426, respectively. The z-score was 0.626 (inactive) in assay [8]; -0.0118 (inactive) in assay [12]; 0.0345 (inactive) in [13]; 0.595 (inactive) in assay [14]; 0.209 (inactive) in assay [16].
Turning to `C=CCC(OC(C)=O)[C@@H]1[C@@H](N(Cc2cccc3ccccc23)C(=O)c2cccc3ccccc23)c2cc(OCCCO)ccc2N1C(=O)c1ccc2ccccc2c1` (stereo not given in full), the composite z-score in assay [1] was -0.232; in [2], -0.124; in assay [3], 0.365; in [4], 0.0197; in assay [5] it was -0.833; in assay [6], -0.247. Further, the composite z-score in [7] was -0.313; in assay [9], 0.268; in [10], -0.132; in assay [11] it was 0.692; in assay [15], 1.65; in assay [17], -0.156. The composite z-score in assay [18] was 0.345; in [19] it was -0.0325; in assay [20] it was -0.0967. Also, the z-score in assay [8] is -2.36 (inactive); in [12], -0.55 (inactive); in assay [13] it was 0.672 (inactive); in [14], -1.35 (inactive); in assay [16], 0.195 (inactive).
Take `C=CCNC(=O)[C@H]1[C@@H]2C(=O)O[C@@H](c3ccccc3)[C@@H](c3ccccc3)N2[C@@H](c2ccc(O)cc2)[C@]12C(=O)N(C(=O)OCCOC)c1ccc(C#CCC(C(=O)OC)C(=O)OC)cc12`: the composite z-score was -0.114 in assay [1]; 0.85 in assay [2]; -0.0422 in [3]; 0.453 in assay [4]; 0.719 in assay [5]; 0.225 in [6]. Moreover, the composite z-score is 1.21 in assay [7]; 0.376 in assay [9]; -0.162 in assay [10]; 1.56 in assay [11]; 2.11 in [15]; -0.0229 in [17]. Moreover, the composite z-score stood at 1.2 in assay [18], 1.11 in assay [19] and 0.0551 in [20]. The z-score in assay [8] is 0.172 (inactive); in assay [12], 0.106 (inactive); in assay [13] it was 1.57 (inactive); in assay [14], 5.5 (inactive); in [16], 0.301 (inactive).
On to `[N-]=[N+]=NCc1ccccc1[C@@H]1OC(c2ccc(OCCCO)cc2)=N[C@]1(Cc1ccccc1N=[N+]=[N-])C(=O)NCCN1CCOCC1`, for which the composite z-score is -0.0579 in [1]; 0.909 in [2]; 0.088 in assay [3]; 0.828 in assay [4]; 1.56 in assay [5]; 1.19 in [6]. Moreover, the composite z-score in [7] is 1.25; in assay [9], 1.11; in [10], -0.213; in [11], 1.55; in [15] it was 3.26; in assay [17], 0.0814. For the same molecule, the composite z-score in assay [18] stood at 1.6; in [19] it was 1.05; in [20], 0.0809. Moreover, the z-score in assay [8] is 0.982 (inactive); in [12], -0.563 (inactive); in [13] it was -4.92 (inactive); in assay [14], -0.889 (inactive); in assay [16], 0.118 (inactive).
`COc1cc(NN2C(C(O)C3CCCCC3)C=CC3C(=O)N(C)C(=O)C32)cc(OC)c1OC` (stereo not given): the composite z-score in [1] came to 0.322; in [2] it was 0.054; in assay [3], 0.162; in assay [4] it was 0.306; in assay [5], 1.59; in [6] it was 1.65. In addition, the composite z-score stood at 1.21 in assay [7]; 0.479 in assay [9]; 0.0877 in assay [10]; 1.48 in [11]; 3.46 in assay [15]; 0.855 in [17]. The composite z-score in assay [18] was -0.0279; in assay [19], 1.09; in assay [20], 0.186. Besides, the z-score in [8] is 0.391 (inactive); in [12], 0.137 (inactive); in assay [13], 0.169 (inactive); in assay [14], 0.0624 (inactive); in assay [16], -0.853 (inactive).

(Values after PubChem BioAssay.)
